Several values for one entry are separate records, joined by “and”; a condition that tells them apart may be missing. Equal values may be shown once. Unmarked numbers belong to inactive results. Results filed as inconclusive are left out. Activity calls are given as the source filed them. Unless noted, calls follow the shape of the dose curve; as a rule, active = well fitted curve in either direction with a large enough effect (not every such curve was filed as active); inconclusive = small, poorly fitted or top-dose-only effect, or another doubt; inactive = flat fitted curve, though single readings scatter. Where only a bound is given, the exact number is not on record here.

The record followed here is PubChem BioAssay (NCATS).

Assay [1] can be described thus: AP1 Signaling Pathway (AID 357).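 Also: ME-180 reporter cells stimulated with EGF at its EC50 level; % is scaled to controls: 0 for no effect and ±100 for the full control effect.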 Summed up: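 A ratiometric CCF4 readout (405 nm excitation; 460 and 530 nm emission) quantified AP-1-driven beta-lactamase in ME-180 cells after 5 h with compound and EC50 EGF; AC50 values were derived for activators and inhibitors.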
Assay [2] is described as follows: Cell Viability - BJ (AID 421; calls by dose curve;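 also: potency is read from the fitted curve at half-maximal effect; cells exposed to compound for 40 hours at 37 °C before readout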). Conditions: BJ fibroblast viability, qHTS. Put shortly: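 Quantitative HTS: ATP depletion in BJ cells after 40 hr compound exposure in complete culture medium, detected with CellTiter-Glo; AC50 from standard Hill fits.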
The nature of assay [3]: Cell Viability - Jurkat (AID 426;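 active = dose-dependent loss of cell ATP signal giving a full or clear fitted curve, ranked by lower potency value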; also: potency is read from the fitted curve at half-maximal effect). The settings on record: qHTS. Summed up: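 Luminescent ATP read-out (CellTiter-Glo, 20 min at room temperature) after 40 hr compound exposure at 37 °C of Jurkat E6-1 cells, 5000/well. Decreased ATP taken as cytotoxicity; AC50 from standard Hill equation.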
In general terms: Quantitative high-throughput screening tests each substance at several concentrations.

A short description of assay [4]: Cell Viability - Hek293 (AID 427;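 active = compounds whose dose-response curve shows a full or clear partial loss of cell viability, called from curve shape rather than a numeric limit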;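 also: potency is read from the fitted curve at half-maximal effect; cells exposed to compound for 40 hours at 37 °C before reading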). Conditions: qHTS. Summed up: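 AC50 values derive from Hill-modelled concentration-response of ATP-based luminescence, normalized between DMSO-only and 100 uM tamoxifen controls. Cells were exposed in complete culture medium for 40 hr at 37 °C before detection.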
Assay [5] is described as follows: Cell Viability - HepG2 (AID 433; calls by dose curve; also: potency is read from the fitted curve at half-maximal effect). The settings on record: qHTS. Put shortly: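 HepG2 cells, 1500 per well, treated 40 hr at 37 °C in complete medium; viability from intracellular ATP by CellTiter-Glo luminescence. Normalized to DMSO and 100 uM tamoxifen; AC50 from Hill fit of qHTS concentration-response.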
Assay [6] is described as follows: Cell Viability - MRC5 (AID 434; calls by dose curve;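 also: potency is read from the fitted curve at half-maximal effect; potency reflects cytotoxicity seen as loss of intracellular ATP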). The settings on record: MRC5 lung fibroblast viability, qHTS. Put shortly: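 ATP luminescence read-out (CellTiter-Glo, 20 min RT) after 40 hr, 37 °C compound exposure of 1500 MRC5 cells/well. Data normalized to DMSO (basal) and 100 uM tamoxifen (100% inhibition); AC50 from standard Hill equation.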
The nature of assay [7]: Cell Viability - SK-N-SH (AID 435; calls by dose curve;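 also: potency is read from the fitted curve at half-maximal effect; compound exposure lasted 40 h at 37 °C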). Conditions: SK-N-SH neuroblastoma cell viability qHTS. Summed up: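 SK-N-SH neuroblastoma cells (1500/well) treated 40 h at 37 °C in complete medium; viability read as cellular ATP by CellTiter-Glo luminescence. Normalized to DMSO and 100 uM tamoxifen; AC50 from Hill fits of qHTS concentration-response.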
Assay [8] can be described thus: NFAT Signaling Pathway (AID 444).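 Also: carbachol stimulus at about its EC50 of 1 µM final; % is scaled to controls: 0 for no effect and ±100 for the full control effect.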 Conditions: Jurkat NFAT-bla M1, carbachol, beta-lactamase ratio, 5 h. Summed up:
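Jurkat cells with NFAT-driven β-lactamase reporter and co-expressed M1 receptor, stimulated with carbachol (final 1 uM, ~EC50), compound titration, 5 h at 37 °C. CCF4 loaded 1 h at RT; 460/530 nm ratio gave %activity and AC50.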

The nature of assay [9]: Stat Signaling Pathway (AID 446).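 Also: ME-180 cervical cancer cells given 40 pM IL-6 alongside compound; SIE-controlled beta-lactamase reporter measured as 460/530 nm FRET emission ratio; % is scaled to controls: 0 for no effect and ±100 for the full control effect.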 Put shortly:
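Overnight-plated ME-180 cells bearing a STAT Inducible Element beta-lactamase reporter; 5 h co-exposure to compound and 40 pM IL-6; values normalized to 300 pM IL-6 and 125 nM JAK inhibitor controls.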

Assay [10] deals with Glucocorticoid receptor (Homo sapiens) (UniProt P04150). Description: GR-GFP Redistribution (AID 450;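 active = compounds whose dose series gives a full or clear partial fitted curve of increased nuclear translocation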; also: potency is read from the fitted curve at half-maximal effect). The settings on record: U2OS GR-GFP nuclear translocation, laser cytometry, 2 h.
The target is the same in assay [11]. Description: GR-EFC Redistribution (AID 451; calls by dose curve; also: potency is read from the fitted curve at half-maximal effect). The settings on record: CHO-K1 GR-EFC translocation, beta-gal luminescence, 2 h. Put shortly:
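CHO-K1 cells expressing nuclear EA and GR-ED fragments of b-gal; compounds titrated up to 46 uM final, 2 h at 37 C. GR nuclear translocation read as complemented b-gal luminescence after 1 h RT detection.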

The target of assay [12] is Mitogen-activated protein kinase 10 (Mus musculus) (UniProt Q61831). Description: JNK3 AlphaScreen Assay (AID 530).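 Also: kinase came from lysate of stimulated human HepG2 cells; signal reports phosphorylation of biotinylated GST-cJun 1-79 at Ser73 with 10 µM ATP; % is scaled to controls: 0 for no effect and ±100 for the full control effect.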 Put shortly:
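HepG2 lysate (IL-1b/TNFa pre-activated) + biotin-GST-cJun 1-79 + anti-pSer73 cJun; cpd titration, 15 min RT; ATP 10 uM start; Tris pH 7.6, MgCl2, DTT, vanadate; beads in EDTA buffer; AlphaScreen.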
Background: In Alpha technology, singlet oxygen from a donor bead excites a nearby acceptor bead.

Assay [13] can be described thus: Cell Viability - N2a (AID 540; active = well fitted curve in the direction sought with a large enough effect; an effect the other way counts as inactive or inconclusive;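 also: plate controls were DMSO alone for no effect and tamoxifen control for full effect; nearly all actives have a fitted effect of over 45% in size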). Conditions: N2a mouse neuroblastoma cell viability; activity change, negative = cytotoxicity: at 92.2 µM (top of the series). Summed up:
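N2a mouse neuroblastoma, 1500 cells/well, 5 hr settle; compound 40 hr, 37 °C; CellTiter-Glo 20 min RT; luminescence; Hill-fit AC50.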

Assay [14] can be described thus: Cell Viability - NIH 3T3 (AID 541; active = well fitted curve in the direction sought with a large enough effect; an effect the other way counts as inactive or inconclusive;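 also: plate controls were DMSO alone for no effect and tamoxifen positive control for full effect; nearly all actives have a fitted effect of over 25% in size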). Conditions: NIH 3T3 cell viability, qHTS; activity change, negative = cytotoxicity: at 92.2 µM (top of the series). Summed up:
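qHTS format; 40 hr compound exposure, 37 °C; CellTiter-Glo luminescence (cellular ATP) read-out after 20 min at RT. Decrease in ATP = cytotoxicity; AC50 from standard Hill fit.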

Assay [15] is described as follows: Cell Viability - HUV-EC-C (AID 542; active = well fitted curve in the direction sought with a large enough effect; an effect the other way counts as inactive or inconclusive; also: % is scaled to controls: 0 for no effect and ±100 for the full control effect; nearly all actives have a fitted effect of over 35% in size). Put shortly: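 Luminescent ATP read-out (CellTiter-Glo, 20 min room temperature) after 40 hr compound treatment of HUV-EC-C cells at 37 °C. Concentration-response data fitted with the standard Hill equation to give AC50; tamoxifen and doxorubicin served as positive controls.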
The nature of assay [16]: Cell Viability - SH-SY5Y (AID 544; active = well fitted curve in the direction sought with a large enough effect; an effect the other way counts as inactive or inconclusive;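 also: 0% = DMSO alone and -100% = 100 µM tamoxifen; nearly all actives have a fitted effect of over 55% in size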). The settings on record: SH-SY5Y neuroblastoma cell viability; viability change, negative = cytotoxic: at 92.2 µM (top of the series). Put shortly: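 SH-SY5Y, 1500 cells/well, 5 hr pre-incubation 37 °C; cpd 40 hr 37 °C; CellTiter-Glo 20 min RT; luminescence (ATP) read. qHTS concentration-response, Hill fit → AC50. Tamoxifen, doxorubicin as positive controls.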

A short description of assay [17]: Cell Viability - Mesenchymal (AID 546; active = well fitted curve in the direction sought with a large enough effect; an effect the other way counts as inactive or inconclusive;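 also: cells exposed to compound for 40 hours before reading; 0% = DMSO only and -100% = 100 µM tamoxifen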). Summed up: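 Human renal mesenchymal cells (glomerulus-derived), 1000 cells/well, 5 hr 37 °C pre-incubation; compound 40 hr, 37 °C; CellTiter-Glo, 20 min RT; luminescence; AC50 via Hill equation.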
Assay [18] deals with 3',5'-cyclic-AMP phosphodiesterase 4B (Homo sapiens) (UniProt Q07343). Description: qHTS Assay for Inhibitors of PDE-IV (AID 607; active = well fitted activation curve with a large enough effect in the main read-out, with a control signal flat, not every such curve was filed as active; also: % of control where 0% means no effect). Summed up:
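Live HEK293 cells with a modified cyclic nucleotide-gated (CNG) channel report intracellular cAMP via membrane-potential dye fluorescence (ex 535/em 590 nm). Endogenous PDE-IV was targeted. Compounds were tested at up to 22.9 uM final; RO 20-1724 100 uM served as control.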

Assay [19] concerns the target Cytochrome P450 1A2 (Homo sapiens) (UniProt P05177). The assay is described as follows: p450-cyp1a2 (AID 410; calls by dose curve; also: potency is read from the fitted curve at half-maximal effect;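 as to activity change, negative = inhibition: -100% = full effect of reference inhibitor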). Put shortly:
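20nM CYP1A2, 100uM Luciferin-ME (=Km), 100mM KPO4; cpd 10 min RT; +NADPH regen, 60 min RT; stop/detect 20 min; luminescence. Normalized to furafylline 57 uM = full inhibition.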

Chain of 3',5'-cyclic-AMP phosphodiesterase 4B (Homo sapiens) (Q07343 whole entry, looked up): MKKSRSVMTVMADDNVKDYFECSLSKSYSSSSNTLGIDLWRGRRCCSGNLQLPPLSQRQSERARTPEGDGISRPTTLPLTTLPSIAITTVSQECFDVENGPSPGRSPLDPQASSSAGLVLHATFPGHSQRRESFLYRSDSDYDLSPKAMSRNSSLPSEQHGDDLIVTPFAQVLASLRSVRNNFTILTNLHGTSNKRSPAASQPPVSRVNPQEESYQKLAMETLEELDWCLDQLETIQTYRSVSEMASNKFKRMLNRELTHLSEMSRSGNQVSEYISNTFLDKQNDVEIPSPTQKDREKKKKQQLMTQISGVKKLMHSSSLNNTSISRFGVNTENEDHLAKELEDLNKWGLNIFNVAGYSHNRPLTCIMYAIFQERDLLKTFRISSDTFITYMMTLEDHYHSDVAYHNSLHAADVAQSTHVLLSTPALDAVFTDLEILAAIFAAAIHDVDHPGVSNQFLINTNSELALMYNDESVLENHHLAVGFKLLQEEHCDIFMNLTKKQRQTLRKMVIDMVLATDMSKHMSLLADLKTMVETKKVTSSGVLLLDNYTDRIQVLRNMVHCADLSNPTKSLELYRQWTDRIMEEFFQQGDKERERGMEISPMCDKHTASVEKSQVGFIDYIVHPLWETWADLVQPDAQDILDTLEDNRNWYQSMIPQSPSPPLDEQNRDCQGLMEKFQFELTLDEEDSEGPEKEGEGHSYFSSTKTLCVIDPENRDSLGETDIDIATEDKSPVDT
Chain of Glucocorticoid receptor (Homo sapiens) (P04150 whole entry, looked up): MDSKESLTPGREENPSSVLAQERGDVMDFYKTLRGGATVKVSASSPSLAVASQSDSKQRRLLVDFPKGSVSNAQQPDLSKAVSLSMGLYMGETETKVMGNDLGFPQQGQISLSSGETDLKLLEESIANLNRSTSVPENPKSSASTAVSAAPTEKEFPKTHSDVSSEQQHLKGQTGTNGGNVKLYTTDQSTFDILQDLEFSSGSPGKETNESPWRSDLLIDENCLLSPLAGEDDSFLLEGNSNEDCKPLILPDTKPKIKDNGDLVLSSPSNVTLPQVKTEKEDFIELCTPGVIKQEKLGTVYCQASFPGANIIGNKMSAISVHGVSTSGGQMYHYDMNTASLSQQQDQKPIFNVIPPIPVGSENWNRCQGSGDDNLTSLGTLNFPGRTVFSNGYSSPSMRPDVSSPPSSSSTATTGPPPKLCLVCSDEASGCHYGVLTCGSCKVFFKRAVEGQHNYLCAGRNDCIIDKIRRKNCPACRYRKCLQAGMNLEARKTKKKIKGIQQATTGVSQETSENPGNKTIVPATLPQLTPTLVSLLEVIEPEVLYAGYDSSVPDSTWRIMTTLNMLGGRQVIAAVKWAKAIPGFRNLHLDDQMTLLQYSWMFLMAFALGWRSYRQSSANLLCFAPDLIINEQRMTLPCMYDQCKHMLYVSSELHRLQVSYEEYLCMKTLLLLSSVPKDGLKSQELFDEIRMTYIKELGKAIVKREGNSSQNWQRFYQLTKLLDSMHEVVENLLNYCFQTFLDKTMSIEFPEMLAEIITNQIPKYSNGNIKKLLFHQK
Chain of Cytochrome P450 1A2 (Homo sapiens) (P05177 whole entry, looked up): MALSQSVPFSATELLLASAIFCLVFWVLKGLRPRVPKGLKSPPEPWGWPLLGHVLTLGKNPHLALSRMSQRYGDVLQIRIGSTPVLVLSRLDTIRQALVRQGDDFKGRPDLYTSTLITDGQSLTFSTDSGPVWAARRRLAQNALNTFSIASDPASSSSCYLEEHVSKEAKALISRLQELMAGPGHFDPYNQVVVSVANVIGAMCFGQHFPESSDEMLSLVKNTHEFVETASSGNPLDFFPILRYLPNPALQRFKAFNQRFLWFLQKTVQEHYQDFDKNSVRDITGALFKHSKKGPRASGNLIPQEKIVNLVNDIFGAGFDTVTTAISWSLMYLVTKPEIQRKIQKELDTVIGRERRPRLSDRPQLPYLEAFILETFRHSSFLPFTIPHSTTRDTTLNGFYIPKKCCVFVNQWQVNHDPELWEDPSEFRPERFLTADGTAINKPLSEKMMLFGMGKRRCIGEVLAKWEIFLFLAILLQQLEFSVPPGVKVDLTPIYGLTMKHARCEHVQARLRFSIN

Consider `NCCS(=O)(=O)O`, for which the result in [1], in assay [9], in assay [12], in [15] and in assay [17] was inactive. The Potency in assay [2], in [3], in assay [4], in assay [5], in [6] and in assay [7] was more than 92 µM each time. Besides, the Potency in assay [10] and in assay [11] was more than 46 µM in each case. Moreover, the activity change, negative = inhibition in assay [8] (at 38 µM (top of the series)) was 3.83%. For the same molecule, in assay [13], the activity change, negative = cytotoxicity is -1.66%. For the same molecule, the Potency entry in assay [14], in assay [16] and in [18] was “inactive” each time.

With `CCC1(c2ccccc2)C(=O)NCNC1=O`, the molecule was called inactive in assay [1], in [9], in [12], in assay [15] and in [17]. Further, the Potency entry in [19], in [14], in [16] and in assay [18] was “inactive” throughout. Also, the Potency in assay [2], in assay [3], in assay [4], in assay [5], in assay [6] and in [7] was more than 92 µM throughout. Moreover, the Potency in [10] was > 46 µM and > 20.6 µM; in [11], > 46 µM and > 20.6 µM. The activity change, negative = inhibition in assay [8] (at 17.2 µM (top of the series)) was -2.38% and -28.2%; in assay [8] (at 38 µM (top of the series)), 0.117%. Also, in assay [13], the activity change, negative = cytotoxicity is -14.7%.

With `Clc1ccc2c(c1)C(N1CCNCC1)=Nc1ccccc1O2`, the molecule was called inactive in [1], in assay [9] and in [12]. For the same molecule, the Potency in assay [19] was 12.6 µM (active) and 3.98 µM (active); in assay [10] it was > 46 µM and > 20.6 µM; in assay [11] it was > 46 µM and > 20.6 µM. The Potency result in assay [18] is “inactive”.

Turning to `COc1ccc2c(c1)c(CC(=O)O)c(C)n2C(=O)c1ccc(Cl)cc1`, the result in [1], in assay [9], in assay [12], in assay [15] and in [17] was inactive. In addition, the Potency in assay [19] is 10 µM (active); in assay [2] it was more than 92 µM; in assay [3] it was more than 92 µM; in assay [4], more than 92 µM; in assay [5], more than 92 µM; in assay [6], more than 92 µM. Further, the Potency is more than 92 µM in assay [7]; > 46 µM and > 20.6 µM in [10]; > 46 µM and > 20.6 µM in assay [11]. Besides, the activity change, negative = inhibition in assay [8] (at 17.2 µM (top of the series)) was -5.62% and 13.9%; in [8] (at 38 µM (top of the series)), 8.92%. For the same molecule, the activity change, negative = cytotoxicity in assay [13] is 0.758%. Besides, the Potency entry in assay [14], in assay [16] and in assay [18] was “inactive” each time.
